Compounds with a hit are over-represented: about 3% of the library has one in this group of screens.
SNCA viab count: GF-AFC viability counterscreen for inhibitors of alpha-synuclein gene (SNCA) expression; Potency, µM (series often up to 57.1 µM), without a hit: top-dose activity change, negative = cytotoxicity, usual class: cytotoxic; 150,000 compounds, 0.12% hits; HEK-293-SNCA-luc viability, GF-AFC fluorescence, 24 h; AID 1671193, 2021;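 note: potency is the fitted concentration of half-maximal effect; 0% = DMSO-treated cells and -100% = medium-only wells without cells; nearly all actives have a fitted effect of over 30% in size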
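Cytotoxicity counterscreen: after 24 h compound treatment of genome-edited SNCA-luciferase HEK-293 cells, live-cell protease substrate GF-AFC read by fluorescence after 30 min; activity scaled between DMSO (0%) and medium-only (-100%), curves Hill-fitted.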
SNCA expr inhib: Primary qHTS assay for inhibitors of alpha-synuclein gene (SNCA) expression; HEK-293 SNCA-luciferase knock-in, luminescence, 24 h; Potency, µM (highest dose often 57.2 µM), without a hit: top-dose activity change, negative = inhibition, actives largely listed as inhibitors; 140,000 compounds, 0.17% hits; AID 1671194, 2021;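 note: potency is the fitted concentration of half-maximal effect; plate controls were DMSO cells for no effect and cell-free wells for full effect; nearly all actives have a fitted effect of over 45% in size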
IP6K1 inh: Primary qHTS assay for small molecule inhibitors of Inositol hexaphosphate kinase 1 (IP6K1); 140,000 compounds, 0.81% hits; IP6K1 kinase, ADP-Glo luminescence, 2 h; stronger effect = lower value; activity change, % (series mostly up to about 58 µM); Inositol hexakisphosphate kinase 1 (Homo sapiens), Q92551; in the data active = activity change below about -25%; note: % is set by controls: 0 for no effect and ±100 for the full control effect
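ADP-Glo luminescence measures ADP made by human IP6K1 during a 2 h RT reaction with ATP/IP6 (mix at 1.3 mM/130 uM); top library doses 57.5 and 19.1 uM final.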
KDM5B inh: Primary screen for KDM5B Histone Demethylases FDH-coupled qHTS; 220,000 compounds, 2.6% hits; Potency, µM (doses to about 57.7 µM), usual class: inhibitors; KDM5B demethylase, FDH-coupled NADH fluorescence (FDH is formaldehyde dehydrogenase); Lysine-specific demethylase 5B (Homo sapiens), Q9UGL1; AID 1347165, 2019; note: potency is the fitted concentration of half-maximal effect; 0% is about no effect; nearly all actives have a fitted effect of over 70% in size
Target sequence (Q9UGL1 whole entry, looked up): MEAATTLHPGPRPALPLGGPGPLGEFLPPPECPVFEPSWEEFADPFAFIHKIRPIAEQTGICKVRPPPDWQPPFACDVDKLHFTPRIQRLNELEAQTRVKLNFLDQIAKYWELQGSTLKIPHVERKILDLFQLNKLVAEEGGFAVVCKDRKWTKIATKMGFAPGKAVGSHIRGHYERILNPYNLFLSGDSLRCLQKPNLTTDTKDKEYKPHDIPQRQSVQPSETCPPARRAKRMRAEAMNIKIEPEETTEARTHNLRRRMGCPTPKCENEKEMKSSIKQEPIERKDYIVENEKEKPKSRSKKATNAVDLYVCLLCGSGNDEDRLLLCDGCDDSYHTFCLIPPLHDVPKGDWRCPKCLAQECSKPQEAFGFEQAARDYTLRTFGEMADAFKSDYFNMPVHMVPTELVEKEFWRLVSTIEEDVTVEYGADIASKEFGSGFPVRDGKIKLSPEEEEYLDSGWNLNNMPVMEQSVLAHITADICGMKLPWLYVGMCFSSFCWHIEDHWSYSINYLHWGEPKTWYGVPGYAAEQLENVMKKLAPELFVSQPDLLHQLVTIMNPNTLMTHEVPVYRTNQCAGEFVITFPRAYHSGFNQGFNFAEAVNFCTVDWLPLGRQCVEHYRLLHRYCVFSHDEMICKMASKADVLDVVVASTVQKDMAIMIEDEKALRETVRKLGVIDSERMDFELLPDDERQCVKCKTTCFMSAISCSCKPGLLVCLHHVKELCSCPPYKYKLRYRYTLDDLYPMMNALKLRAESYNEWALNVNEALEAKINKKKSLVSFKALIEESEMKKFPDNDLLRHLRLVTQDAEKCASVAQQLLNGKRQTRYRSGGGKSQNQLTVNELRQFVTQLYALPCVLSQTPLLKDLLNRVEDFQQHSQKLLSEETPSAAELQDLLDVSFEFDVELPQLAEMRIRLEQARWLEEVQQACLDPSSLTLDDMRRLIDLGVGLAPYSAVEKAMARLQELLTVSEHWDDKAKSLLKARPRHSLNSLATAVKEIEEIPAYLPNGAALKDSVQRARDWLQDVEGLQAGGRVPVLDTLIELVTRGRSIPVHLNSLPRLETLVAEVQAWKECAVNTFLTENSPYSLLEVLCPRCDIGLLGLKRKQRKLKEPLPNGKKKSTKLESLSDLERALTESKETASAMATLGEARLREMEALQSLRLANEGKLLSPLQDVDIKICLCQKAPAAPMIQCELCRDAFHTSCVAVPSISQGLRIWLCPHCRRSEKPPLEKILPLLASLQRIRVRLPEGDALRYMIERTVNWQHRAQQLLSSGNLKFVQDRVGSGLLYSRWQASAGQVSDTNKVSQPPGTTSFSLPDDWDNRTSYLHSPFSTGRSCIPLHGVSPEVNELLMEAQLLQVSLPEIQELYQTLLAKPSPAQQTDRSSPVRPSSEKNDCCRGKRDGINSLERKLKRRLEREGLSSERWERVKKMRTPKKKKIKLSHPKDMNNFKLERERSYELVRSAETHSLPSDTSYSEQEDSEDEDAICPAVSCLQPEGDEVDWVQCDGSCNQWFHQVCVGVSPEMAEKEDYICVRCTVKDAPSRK
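Measured: NADH fluorescence change, 30 min, RT. System: KDM5BΔAP 200 nM final, H3K4me3 peptide, α-KG, Fe(II), ascorbate, NAD⁺ plus FDH, pH 7.5 HEPES. Compounds: titrated, 10 min pre-incubation with enzyme.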
The depositor's hits bear a star; i = inactive; ? = inconclusive; . = not tested or not shown; [ ] = remark or other dose. Unless noted, calls come from the whole dose curve; as a rule, active = well fitted curve in the direction sought with a large enough effect; inconclusive = small, poorly fitted or top-dose-only effect, or another doubt; inactive = no such curve, though single readings can be large; an effect the other way counts as inactive or inconclusive.

SMILES	SNCA viab count	SNCA expr inhib	IP6K1 inh	KDM5B inh
O=c1cc(N2CCOCC2)oc2c(NC3CCOCC3)nccc12	9%[87.6 µM]	-24%[87.6 µM]	-18	35µM*
COc1ccc(C(=O)Nc2ccc3c(c2)CN(Cc2ccc(F)cc2)C(=O)C(C)O3)c(OC)c1 (stereo unspecified)	?	?	-11	32µM*
Cc1nn(-c2ccccc2)c2c1C(C(C)C)N(C1CCN(C(=O)Cc3ccc(F)cc3)C1)C2=O (stereo unspecified)	.	.	0	.
COc1ccc(-c2noc(-c3nc(-c4cccnc4)no3)n2)cc1	-4%	11%	0	35µM*
CNC(=O)[C@@H]1CN(C(=O)C2(c3ccc(OC)cc3)CC2)C[C@H]1CO	11%	-9%	5	i
CCOc1ccc(-c2ccnc(NC[C@@H]3CCCO3)n2)cc1C(=O)O	0%	?	-10	22µM*
CCOc1cc2c(cn1)NCCN(Cc1ccccc1O)C2	-4%[87.6 µM]	29%[87.6 µM]	-17	35µM*
Cc1ccc(-c2ccc3nnc(CNC(=O)COc4cccc(C)c4)n3n2)cc1	9%	-15%	-13	10µM*
O=C(NCC(F)F)c1nc2cccnc2n(Cc2ccccc2)c1=O	-4%[87.6 µM]	12%[87.6 µM]	4	.
COc1ccccc1-c1cccc(CN2CCC(NC(=O)c3ccccc3Cl)CC2)c1	-2%	-7%	2	.
CCNC(=O)N[C@@H]1C=C[C@@H](c2c(C)nn(-c3ccc(C(F)(F)F)cc3)c2C)C1	?	-45%[87.6 µM]	-14	?
O=C(NCc1ccncc1)c1ccc2nccn2c1	12%	5%	0	?
Cn1ncc2c(C(=O)NC3Cc4ccccc4C3)cc(-c3ccccc3C(F)(F)F)nc21	.	.	4	.
COCCn1ccc2c(C3=CCOCC3)nc(-c3cccc(N[S+](C)(=O)[O-])c3)cc21	11%[87.6 µM]	2%[87.6 µM]	-11	i
CN1Cc2c(cc(N3CCOCC3)nc2-c2cccc(C(F)(F)F)c2)C1=O	9%[87.6 µM]	5%[87.6 µM]	11	i
O=C(CCc1ccc(-c2ccc(Cl)cc2)[nH]1)N1CC[C@H](CO)[C@H](O)C1	-6%	34%	-3	?
COc1cc2ncnc(N3CC4CCC(C3)N4CC(F)(F)F)c2cc1OC	-3%	17%	28	i
CN(Cc1ccccc1)Cc1nnc2cc(-c3nc(-c4ccccc4)no3)ccn12	-5%	45%	19	28µM*
COc1ccc(-c2nc(C3CC3)nc3c2CCN(CCC(C)C)CC3)cc1	-4%	?	12	79µM*
O=C(c1cccc2[nH]ccc12)N1C[C@@H](CO)[C@H](c2nc(C3CC3)no2)C1	1%	18%	-5	22µM*
COc1ccc(-c2nn(-c3ccccc3)cc2CN2CCC(F)CC2)c(F)c1	?	-3%	-12	?
CCOCC(=O)N1CCC(Nc2cccn3ncnc23)CC1	5%	-2%	7	16µM*
O=[N+]([O-])c1cccc(Br)c1	.	.	.	i
CCN1CCC(N2CCC(Oc3ccccc3-c3nc(-c4ccncc4)no3)C2)CC1 (stereo unspecified)	14µM*	?	-23	i
COc1ccc(Cc2nc3nccc(-c4cccc(OC)c4)n3n2)cc1	4%	85%	-4	20µM*
SMILES	SNCA viab count	SNCA expr inhib	IP6K1 inh	KDM5B inh
Cc1cccc(C)c1Nc1c(-c2ccccc2Cl)nc2cnccn12	?	-28%	-7	?
COc1ccc(-c2cnc3[nH]cc(CC(=O)N4CCNC(=O)C4)c3c2)cc1	3%[87.6 µM]	4%[87.6 µM]	-12	35µM*
O=C(Nc1ccc(F)c(F)c1)c1ccc(Cn2ccn3nc4c(c3c2=O)CCCC4)cc1	-22%	-10%	-1	25µM*
O=C(c1ccc(C(F)(F)F)cc1)N1CCN(C(=O)c2nc3cccnc3n(CCc3ccccc3)c2=O)CC1	-9%	-16%	1	.
O=C(c1nc(-c2ccc(Cl)nc2)c2ccccn12)N1CCN(c2ncccn2)CC1	4%	44%	-8	?
O=C(Cn1ccn2nc3c(c2c1=O)CCCC3)NCc1cccs1	10%	30%	13	20µM*
CC(=O)NC1(C)CCN(Cc2cccc(Nc3cccc(Cl)c3)c2)C1 (stereo unspecified)	-16%[87.6 µM]	80%[87.6 µM]	26	?
O=C(NCCc1cccnc1)c1ccccc1Cl	.	.	.	i
O=C(CCCc1nc2ccccc2[nH]1)N1CCc2c(nc3cc(-c4ccccc4)[nH]n3c2=O)C1	5%	22%	18	32µM*
CC(Oc1ccccc1)C(=O)N1CC(Oc2cccc(-c3nc(-c4ccccc4)no3)c2)C1 (stereo unspecified)	7%	24%	-1	22µM*
O=C(Nc1nn(-c2cccc(F)c2)c2cccc(N3CCOCC3)c12)C1CCC1	-2%	133%	0	32µM*
Cc1noc([C@@H](C)NC(=O)c2cccs2)c1C(=O)O	-4%[87.6 µM]	-4%[87.6 µM]	11	i
OCC1CN(c2ncccn2)CC12CCN(Cc1ccsc1)CC2 (stereo unspecified)	7%	10%	10	32µM*
COCCC(=O)N1CCCn2cc(-c3cccc(C#N)c3)nc21	8%	56%	11	22µM*
CNCCN1C(=O)CC[C@H]2CN(C(=O)c3ccc(Cl)cn3)CC[C@H]21	9%	-2%	6	i
CCc1noc(-c2ccn3c(CNC(=O)COc4cccc(C)c4)nnc3c2)n1	13%	-11%	9	?
COc1ccccc1N1CCN(c2nc3c(S(=O)(=O)c4ccc(C)c(C)c4)nnn3c3ccc(Cl)cc23)CC1	-5%	-3%	-28*	?
COc1ccc(F)cc1-c1ccc(CN2CCC(NC(=O)Nc3ccccc3)C2)cc1 (stereo unspecified)	.	.	7	.
COc1ccc(CC(=O)NC2CCN(c3ccc4nnc(-c5ccccc5)n4n3)C2)cc1 (stereo unspecified)	.	.	0	.
O=C(CNC(=O)c1ccc(-c2cnc3ccccc3c2)cc1)NCC1CCCCC1	.	.	5	.
Cn1cnc2cc(-c3ccc(F)cc3)cc(C(=O)NCCCn3ccnc3)c21	0%[87.6 µM]	-11%[87.6 µM]	0	40µM*
O=C(Cn1ccn2nc3c(c2c1=O)CCCC3)NCc1ccc(F)cc1	-4%	1%	-6	i
c1ccc2c(c1)COC1(CCNC1)CN2CC1CCCCC1 (stereo unspecified)	-19%[87.6 µM]	-20%[87.6 µM]	-22	?
O=C(c1nn(CC2CC2)c2c1CNCC2)N1CCC(Cc2ccccc2)CC1	4%	11%	-1	.
COc1ccc(C(=O)N2CCN(c3nnc4cccc(C)n34)CC2)cc1F	-1%	4%	14	28µM*
O=C(Nc1cccc(F)c1)N1CCc2c(c3ccccc3n2CC2CC2)C1	?	8%	-6	22µM*
COCc1cn2c(=O)n(C)cc(-c3ccnc(OC)c3)c2n1	5%[87.6 µM]	-19%[87.6 µM]	-8	32µM*
COc1ccc(Nc2ccnc(N3CCC(NC(=O)c4ccccn4)CC3)n2)cc1	-9%[12.5 µM]	5%	12	.
CCOc1ccc(-c2cc3c(=O)n(CCNC(=O)c4ccc(C#N)cc4)ccn3n2)cc1	-1%	30%	-8	20µM*
C[C@@H]1C[C@H]2O[C@@H]2/C=C\C=C\C(=O)Cc2c(Cl)c(O)cc(O)c2C(=O)O1	-11%[12.5 µM]	.	-27*	.

Source: PubChem
